IDE exosite inh: exo-site inhibitors of human insulin-degrading enzyme; P14735; purified IDE, FL-6b probe fluorescence polarization; active compounds read low; AID 1259349; actives 6.3% (n = 17,000); z-score at 20 µM;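 active means z-score of -3 or lower, meaning strong loss of probe binding signal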;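 further: His-tagged human IDE residues 42-1019 made in E. coli with 30 nM FL-6b probe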
Target sequence (P14735 42-1019 limits assumed): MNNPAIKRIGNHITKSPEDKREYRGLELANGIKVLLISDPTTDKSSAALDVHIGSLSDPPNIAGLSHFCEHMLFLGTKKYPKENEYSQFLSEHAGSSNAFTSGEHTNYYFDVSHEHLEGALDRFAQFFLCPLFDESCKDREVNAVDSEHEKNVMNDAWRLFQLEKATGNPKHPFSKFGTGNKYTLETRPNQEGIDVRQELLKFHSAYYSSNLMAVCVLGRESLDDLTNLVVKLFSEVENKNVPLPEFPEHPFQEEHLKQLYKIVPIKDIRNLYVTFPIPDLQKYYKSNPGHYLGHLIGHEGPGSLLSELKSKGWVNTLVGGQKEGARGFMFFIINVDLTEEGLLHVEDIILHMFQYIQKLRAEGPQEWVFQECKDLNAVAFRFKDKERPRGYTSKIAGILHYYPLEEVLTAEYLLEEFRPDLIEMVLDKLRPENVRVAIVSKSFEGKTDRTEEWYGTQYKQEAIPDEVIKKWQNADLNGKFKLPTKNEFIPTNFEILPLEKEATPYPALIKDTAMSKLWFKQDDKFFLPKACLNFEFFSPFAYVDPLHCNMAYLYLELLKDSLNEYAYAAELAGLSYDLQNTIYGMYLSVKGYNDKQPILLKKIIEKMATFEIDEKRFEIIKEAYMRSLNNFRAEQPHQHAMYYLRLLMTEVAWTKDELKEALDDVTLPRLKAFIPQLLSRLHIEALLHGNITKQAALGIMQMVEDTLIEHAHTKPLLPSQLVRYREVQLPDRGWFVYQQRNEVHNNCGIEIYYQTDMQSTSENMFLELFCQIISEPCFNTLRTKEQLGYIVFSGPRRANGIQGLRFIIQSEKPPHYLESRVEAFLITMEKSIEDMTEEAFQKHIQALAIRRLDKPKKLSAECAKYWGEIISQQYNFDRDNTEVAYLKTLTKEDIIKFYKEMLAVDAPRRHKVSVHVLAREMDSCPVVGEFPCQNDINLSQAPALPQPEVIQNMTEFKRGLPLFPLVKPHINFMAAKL
Hits are given with their value; - = inactive; ! = not confirmed by another sample. Many of the other results were omitted from the sample, so hits are more common in it than they were.

SMILES | IDE exosite inh
CCS(=O)(=O)Nc1ccc2c(c1)C(=O)N(C)C[C@H](OC)[C@H](C)CN(C(=O)c1ccc3c(c1)OCO3)[C@@H](C)CO2 | -
COc1cc(CN2[C@@H]3CNC[C@H]2C3c2ccc(-c3ccc(C#N)cc3)cc2)cc(OC)c1 (stereo not given in full) | -
O=C(c1cccnc1)N1CCCCN2[C@@H](CO)[C@H](c3ccc(C#Cc4cccnc4)cc3)[C@@H]2C1 | -
CCCC(=O)Nc1ccc2c(c1)C(=O)N(C)C[C@H](OC)[C@H](C)CN(Cc1ccc(F)cc1)[C@@H](C)CO2 | -
O=C(CN1CCOCC1)N1CCCCN2[C@H](CO)[C@H](c3ccc(/C=C/c4ccccc4)cc3)[C@@H]2C1 | -9.3
O=C(C1CCOCC1)N1[C@H](CO)[C@@H](c2ccccc2)C12CN(CCC(F)(F)F)C2 | -
CS(=O)(=O)N1CCCCN2[C@@H](CO)[C@@H](c3ccc(C4=CCCC4)cc3)[C@@H]2C1 | -
CCS(=O)(=O)Nc1ccc2c(c1)C(=O)N(C)[C@H]1CC[C@@H](CC(=O)N[C@@H]3CCN(Cc4ccccc4)C3)O[C@@H]1CO2 | -
CCCC(=O)N1CCC2(CC1)CN(C(=O)C1CCC1)[C@@H](CO)c1[nH]c3cc(OC)ccc3c12 | -
COc1cccc(C(=O)Nc2ccc3c(c2)C(=O)N(C)[C@@H]2CC[C@H](CC(=O)N[C@@H](C)c4ccccc4)O[C@@H]2CO3)c1 | -
Cc1ccccc1-c1ccc([C@@H]2[C@H](CO)N3CCCCN(S(=O)(=O)c4cn(C)cn4)C[C@@H]23)cc1 | -15.7
O=C(CN1CCOCC1)N1CC(=O)N2[C@H](CO)[C@@H](c3ccc(-c4ccccc4)cc3)[C@H]2C1 | -
COCC(=O)N1CC2(C1)CN(Cc1cccc(F)c1)[C@@H](CO)c1c2c2ccc(OC)cc2n1C | -
Cc1cccc(-c2ccc([C@@H]3[C@@H](CO)N4CCCCN(S(=O)(=O)c5cn(C)cn5)C[C@@H]34)cc2)c1 | -18
CN(C)CC(=O)N1[C@H](C#N)[C@@H](c2ccccc2-c2ccccc2F)[C@H]1CO | -
N#Cc1ccc(-c2ccc([C@@H]3[C@H]4CN(S(=O)(=O)c5ccccc5)CCCCN4[C@H]3CO)cc2)cc1 | -
Cc1ccc(-c2ccc([C@H]3[C@@H](CO)N4C(=O)CN(C(=O)CN5CCOCC5)C[C@@H]34)cc2)cc1 | -
Cc1ccccc1-c1ccc([C@H]2[C@H]3CN(S(=O)(=O)c4cn(C)cn4)CCCCN3[C@H]2CO)cc1 | -3.62
COc1ccccc1NC(=O)N1CCCCN2[C@@H](CO)[C@H](c3ccc(-c4cccc(C)c4)cc3)[C@@H]2C1 | -
CCC(=O)N1CCCCN2[C@H](C1)[C@@H](c1ccc(C#Cc3ccccc3)cc1)[C@@H]2CO | -
C[C@H](CO)N1C[C@H](C)[C@@H](CN(C)Cc2cccc(C(=O)Nc3ccccc3N)c2)OCc2ccccc2-c2c(n(C)c3ccccc23)C1=O | -
CCCC#Cc1ccc([C@H]2[C@H](CO)N3C(=O)CN(C(=O)c4ccccn4)C[C@@H]23)cc1 | -
COc1ccc(NC(=O)N2CC(=O)N3[C@H](C2)[C@H](c2ccc(-c4ccccc4)cc2)[C@@H]3CO)cc1 | -
CC(=O)N1CC(=O)N2[C@@H](CO)[C@H](c3ccc(-c4ccc(C)cc4)cc3)[C@@H]2C1 | -
COc1cccc(-c2ccc([C@@H]3[C@H]4CN(C(=O)NC(C)C)CC(=O)N4[C@H]3CO)cc2)c1 | -12
SMILES | IDE exosite inh
COc1cccc(CN2CC3(CN(C)C3)c3c(n(C)c4cc(OC)ccc34)[C@@H]2CO)c1 | -
Cc1ccccc1-c1ccc([C@@H]2[C@@H](CO)N3CCCCN(S(C)(=O)=O)C[C@H]23)cc1 | -
Cc1ccccc1S(=O)(=O)N1CCCCN2[C@@H](CO)[C@H](c3ccc(-c4cncnc4)cc3)[C@@H]2C1 | -
N#C[C@H]1[C@@H](c2ccccc2C2=CCCCC2)[C@@H](CO)N1C(=O)Cc1ccncc1 | -
COc1cccc(-c2ccc([C@@H]3[C@@H](CO)N4C(=O)CN(C(=O)NC(C)C)C[C@@H]34)cc2)c1 | -14
C/C=C/c1ccc([C@H]2[C@H](CO)N3C(=O)CN(C(=O)NC4CCCCC4)C[C@@H]23)cc1 | -
Cc1ccc(-c2ccc([C@@H]3[C@@H](CO)N4C(=O)CN(C(=O)CN5CCOCC5)C[C@@H]34)cc2)cc1 | -
COc1ccccc1-c1ccc([C@H]2[C@@H](C#N)N(C(=O)CN(C)C)[C@@H]2CO)cc1 | -4.2
COc1ccc(-c2ccc([C@@H]3[C@@H](CO)N(C(=O)C4CCCC4)[C@H]3C#N)cc2)cc1 | -
COc1ccc(C#Cc2ccc([C@@H]3[C@@H](CO)N4CCCCN(S(=O)(=O)c5cn(C)cn5)C[C@@H]34)cc2)cc1 | -
COc1ccc(NC(=O)N(C)C[C@H]2OCCCC[C@@H](C)Oc3ccc(NC(=O)c4ccncc4)cc3C(=O)N([C@@H](C)CO)C[C@@H]2C)cc1 | -
Cc1cccc(-c2ccc([C@@H]3[C@@H](CO)N4CCCCN(Cc5cncnc5)C[C@H]34)cc2)c1 | -4.56
CS(=O)(=O)N1CC(=O)N2[C@@H](CO)[C@H](c3ccc(C#Cc4ccc(F)cc4)cc3)[C@@H]2C1 | -
CC(C)CC#Cc1ccc([C@@H]2[C@@H](CO)N3C(=O)CN(C(=O)NC(C)C)C[C@@H]23)cc1 | -
CN1CCN(C(=O)C[C@H]2CC[C@@H]3[C@H](COC[C@@H](O)CN3C(=O)Nc3ccc4c(c3)OCO4)O2)CC1 | -
COc1ccccc1C#Cc1ccc([C@@H]2[C@@H](CO)N3CCCCN(CCC(F)(F)F)C[C@@H]23)cc1 | -5.6
O=S(=O)(c1ccccc1F)N1CCCCN2[C@H](CO)[C@@H](c3ccc(-c4cccnc4)cc3)[C@H]2C1 | -
COc1cccc(C#Cc2ccc([C@@H]3[C@H](CO)N4C(=O)CN(C(=O)c5ccccc5)C[C@@H]34)cc2)c1 | -
Cc1cccc(S(=O)(=O)N2CCCCN3[C@H](CO)[C@@H](c4ccc(C#CC(C)C)cc4)[C@@H]3C2)c1 | -
Cc1ccccc1S(=O)(=O)N1CCCCN2[C@H](CO)[C@H](c3ccc(-c4cccnc4)cc3)[C@H]2C1 | -
COc1ccccc1-c1ccc([C@@H]2[C@@H](C#N)N(C(=O)C3CC3)[C@H]2CO)cc1 | -11
O=C(Nc1ccc(F)cc1)N1CC(=O)N2[C@@H](CO)[C@@H](c3ccc(-c4ccc(F)cc4)cc3)[C@@H]2C1 | -
COc1ccc(-c2ccc([C@H]3[C@H](CO)N4C(=O)CN(C(=O)NC(C)C)C[C@@H]34)cc2)cc1 | -3.8
CN1C(=O)c2cc(NS(=O)(=O)CC(F)(F)F)ccc2OC[C@H]2O[C@@H](CC(=O)Nc3cccc(F)c3)CC[C@@H]21 | -
COc1ccc(NC(=O)N(C)C[C@H]2OCCCC[C@H](C)Oc3ccc(NC(=O)c4ccncc4)cc3C(=O)N([C@@H](C)CO)C[C@@H]2C)cc1 | -
SMILES | IDE exosite inh
COCC#Cc1ccc([C@@H]2[C@H](CO)N3C(=O)CN(C(=O)CN4CCOCC4)C[C@@H]23)cc1 | -
CS(=O)(=O)N1CC(=O)N2[C@H](CO)[C@@H](c3ccc(C#CCc4ccccc4)cc3)[C@H]2C1 | -
O=C(Nc1cccc(F)c1)N1CC(=O)N2[C@@H](CO)[C@@H](c3ccc(-c4ccccc4F)cc3)[C@@H]2C1 | -
OC[C@@H]1[C@@H](c2ccc(-c3ccccc3)cc2)[C@@H]2CN(CCC(F)(F)F)CCCCN12 | -
COc1ccccc1-c1ccc([C@H]2[C@@H](CO)N(C(=O)NC3CCCCC3)[C@H]2C#N)cc1 | -6.9
CC(=O)N1CC(=O)N2[C@@H](CO)[C@@H](c3ccc(C#Cc4cccnc4)cc3)[C@@H]2C1 | -3.9
Cc1cccc(-c2ccc([C@@H]3[C@@H](CO)N4CCCCN(C(=O)c5cccnc5)C[C@@H]34)cc2)c1 | -3.3

Compound activity as filed in PubChem BioAssay.
